TRPM1 prom inh = MITF TRPM1 promoter inhibition in SK-MEL-5 cells. SK-MEL-5 TRPM1 promoter luciferase, 24 h. inhibition, % at 12.5 µM. hit rate 0.83% among 330,000;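 active means mean inhibition across replicates of 60% or more, whatever share of single replicates reaches that level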
HIF-2a inh = inhibitors of HIF-2a; 786-0 RCC cells HIF-2a reporter, luciferase luminescence, overnight; inhibition, % at 18.8 µM; hit rate 0.72% among 360,000; AID 624352;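 active means inhibition of the luminescence signal of 40% or more relative to plate controls, in a single-dose primary screen at 18.75 µM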
CF NFkB block = cystic fibrosis NF-kB activation inhibition | inhibition, % at 5 µM | hit rate 0.86% among 360,000 | AID 588850 | KKLEB NF-kB-GFP reporter, PAF-induced, GFP fluorescence overnight;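 active means at least 50% inhibition at 5 µM, scaled per plate between neutral and stimulator controls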;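 further: PAF is a Pseudomonas aeruginosa culture filtrate used as stimulus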
KKLEB cytotox = reduces viability of KKLEB cystic fibrosis airway cells; hit rate 0.36% among 360,000; KKLEB CF airway cells viability, ATPlite luminescence, overnight; active compounds read low; cells stimulated with P. aeruginosa culture filtrate; activity change (cytotoxicity), % at 5 µM; AID 602141;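 active means corrected activity change at or below -50% at 5 µM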
ABHD5-PLIN5 inh = ABHD5-PLIN5 protein interaction inhibition | inhibition, % at 4 µM | Split G. princeps luciferase complementation, luminescence, 4 h | Q00G26+Q8WTS1 | AID 602281 | hit rate 0.78% among 360,000;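 active means inhibition above the mean inhibition across every tested compound plus 3 SD, cut at about 22% in these data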
Target sequence (Q00G26 whole entry, looked up): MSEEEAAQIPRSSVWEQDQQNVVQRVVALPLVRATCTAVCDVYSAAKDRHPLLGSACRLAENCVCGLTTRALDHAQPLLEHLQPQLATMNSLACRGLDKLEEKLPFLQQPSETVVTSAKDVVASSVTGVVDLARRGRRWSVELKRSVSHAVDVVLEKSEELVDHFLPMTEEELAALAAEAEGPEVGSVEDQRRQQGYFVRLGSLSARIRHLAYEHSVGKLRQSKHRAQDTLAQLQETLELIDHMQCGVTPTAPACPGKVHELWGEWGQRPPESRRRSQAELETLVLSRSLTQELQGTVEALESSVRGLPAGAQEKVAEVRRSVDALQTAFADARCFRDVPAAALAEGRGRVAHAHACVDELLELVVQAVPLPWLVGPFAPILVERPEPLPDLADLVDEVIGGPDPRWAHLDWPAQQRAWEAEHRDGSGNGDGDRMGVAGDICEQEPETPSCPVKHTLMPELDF
Target sequence (Q8WTS1 whole entry, looked up): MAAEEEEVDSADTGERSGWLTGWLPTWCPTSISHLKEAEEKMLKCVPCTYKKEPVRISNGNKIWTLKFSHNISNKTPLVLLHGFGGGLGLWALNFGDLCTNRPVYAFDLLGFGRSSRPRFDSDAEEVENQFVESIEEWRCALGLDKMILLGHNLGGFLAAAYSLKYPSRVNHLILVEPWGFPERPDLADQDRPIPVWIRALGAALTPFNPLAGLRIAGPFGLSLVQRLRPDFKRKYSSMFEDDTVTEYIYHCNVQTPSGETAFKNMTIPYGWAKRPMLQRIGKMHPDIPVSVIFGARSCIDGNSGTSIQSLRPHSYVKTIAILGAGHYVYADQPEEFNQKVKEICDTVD
Peg3 prom inh = inhibitors of Peg3 promoter; hit rate 1.7% among 360,000; AID 588405; inhibition, % at 20 µM; HeLa PEG-Prom luciferase reporter, luminescence, overnight;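 active means inhibition of at least 50% at 20 µM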
Of the large screens only hits and unclear results are named; the others gave an inactive call. Compounds with a hit are over-represented: about 3.1% of the library has one in this group of screens.

c1ccc(-c2nnc(-c3ccccn3)nc2NC2CCCCC2)cc1	TRPM1 prom inh 73.8
CC(=O)OCC(=O)C1CCC2C3CC=C4CC(O)CCC4(C)C3CCC12C (centres undefined)	none
COc1ccc(C(C[N+](=O)[O-])c2c(-c3ccccc3)cc3ccccn23)c(OC)c1 (centres undefined)	ABHD5-PLIN5 inh 41
S=C(NCCCc1cnc[nH]1)NCCCN(Cc1ccc(Cl)cc1)c1ccc(Br)cn1	Peg3 prom inh 93.6 (no result: TRPM1 prom inh)
CCCCC[C@H](O)/C=C/[C@H]1CCC(=O)[C@@H]1CCCCCCC(=O)N1CCCCC1CO (some centres undefined)	Peg3 prom inh 63
CCOc1ccc(C(=O)COC(=O)c2cc(=O)[nH]c3ccccc23)cc1	none
CN(C)CCCN(C(=O)/C=C/c1cccs1)c1nc2c(F)cccc2s1	Peg3 prom inh 106
COc1cc(NC(=O)c2ccc3c(=O)n(Cc4ccco4)c(=S)[nH]c3c2)cc(OC)c1OC	ABHD5-PLIN5 inh 22
COc1ccc2cc(-c3ccsc3)ncc2c1	TRPM1 prom inh 62.0
CC1CC(=O)c2cc(-c3ccccc3)oc2C1 (centres undefined)	none (no result: TRPM1 prom inh)
CC[C@H](C)C1OC(=O)[C@@H](C)[C@@H](CC)NC(=O)[C@H](C)N(C)C(=O)C(C)(C)C(=O)C(C)NC(=O)[C@H](Cc2ccc(OC)cc2)N(C)C(=O)[C@H](C(C)C)N(C)C(=O)CNC(=O)[C@H](CC(C)C)N(C)C(=O)CNC1=O (some centres undefined)	CF NFkB block 96, KKLEB cytotox -94, Peg3 prom inh 92 (no result: TRPM1 prom inh)
CCn1cc(C(=O)N[C@@H](CCSC)C(=O)NCCCn2ccnc2)c(=O)c2cc3c(cc21)OCO3	none
Nc1nonc1-n1nnc(C(=O)N/N=C/c2cc(Cl)ccc2O)c1CN1CCCCCC1	Peg3 prom inh 53.7
CCOCCOC(=O)c1[nH]c2c(c1C)C(=O)CC(c1ccccc1)C2 (centres undefined)	none
CC1(C)C2([N+](=O)[O-])CN3CC1([N+](=O)[O-])CN(C2)C3C(O)C(O)C(O)CO (centres undefined)	none
C=CCn1c(SCC(C)=O)nc2scc(-c3ccc(C)o3)c2c1=O	none
Cc1cc(OCC(F)(F)C(F)(F)C(F)(F)C(F)F)nc(N)n1	none
COc1ccc2c(c1OC)C(=O)N(c1ccc(OCc3ccccc3)cc1)C2=O	none
O=C(Cc1cccs1)N/N=C\c1ccc([N+](=O)[O-])s1	none
CCCCCOc1ccc(CSC(=N)N)cc1[N+](=O)[O-]	Peg3 prom inh 106.5
Cc1cc(C(=O)CCl)c(C)n1-c1cccc([N+](=O)[O-])c1	Peg3 prom inh 105
CCc1nc2ccc(C(=O)N(C)Cc3ccccc3)cn2c1N(CC)Cc1cccc(Br)c1	none (no result: TRPM1 prom inh)
C[C@H](CO)N1C[C@H](C)[C@@H](CN(C)C(=O)c2ccc3c(c2)OCO3)Oc2cc(/C=C/c3ccccc3)ccc2S1(=O)=O	Peg3 prom inh 61.8 (no result: TRPM1 prom inh)
CC(C)c1ccc(NC2CCCN(C(=O)CCCn3cncn3)C2)cc1 (centres undefined)	none
C=CCSc1nnc(CNS(=O)(=O)c2ccc(C)cc2)n1C	none
O=C1C=C(Nc2cccc3cccnc23)c2ccccc2C1=O	TRPM1 prom inh 80
COC(=O)c1ccc(C2C(C#N)=C(C)NC3=C2C(=O)CC(C)(C)C3)cc1 (centres undefined)	none
Cc1nnn(-c2nonc2N)c1C(=O)N/N=C/c1cccc2ccccc12	Peg3 prom inh 52.2
Cc1c(C#N)c(NC(=O)CCl)n(Cc2ccc(F)cc2)c1C	TRPM1 prom inh 66, CF NFkB block 73, KKLEB cytotox -58, Peg3 prom inh 58
Cc1cc2c(cc1C)N(C(=O)CCl)CCN2C(=O)CCl	TRPM1 prom inh 94, Peg3 prom inh 109
CC(C)NC(=O)Nc1ccc2c(c1)C(=O)N([C@H](C)CO)C[C@H](C)[C@@H](CN(C)Cc1ccc(C(F)(F)F)cc1)OCCCC[C@H](C)O2	none (no result: TRPM1 prom inh)
COc1ccccc1-c1ccccc1C1=CC(=O)CC(C)(C)C1=O	none (no result: TRPM1 prom inh)
O=C(Nc1ccc(OCC(F)(F)C(F)F)c(C(F)(F)F)c1)c1ccccc1O	TRPM1 prom inh 63.2, KKLEB cytotox -50.7
COc1ccc2[nH]c3c(N4CCN(Cc5ccc6c(c5)OCO6)CC4)ncnc3c2c1	Peg3 prom inh 54.8
CCN1CCCC1CNC(=O)c1ccc2c(c1)NC(=O)/C(=C\c1ccc(OC)c(OC)c1)S2 (centres undefined)	TRPM1 prom inh 87
COc1cc(OC)c2c(-c3ccccc3)cc(=O)oc2c1C(CCN1CCCC(C)C1)c1ccc(N(C)C)cc1 (centres undefined)	Peg3 prom inh 78
COc1ccccc1C(=O)Nc1ccc(OC(C)C(=O)N2CCOCC2)cc1 (centres undefined)	none
CCN1CCN(c2cc(C)c3cc(NC(=S)N4CCN(c5ccc(F)cc5)CC4)ccc3n2)CC1	TRPM1 prom inh 85, Peg3 prom inh 88
O=C(Nc1ccc([N+](=O)[O-])cc1)c1cc(-c2ccccn2)nc2c(Cl)cccc12	none
COc1ccc(NC(=O)N(C)C[C@H]2Oc3cc(Br)ccc3S(=O)(=O)N([C@H](C)CO)C[C@@H]2C)cc1	none (no result: TRPM1 prom inh)
O=C(NCCN1CCC(n2c(=O)[nH]c3ccccc32)CC1)c1ccncc1	none (no result: TRPM1 prom inh, CF NFkB block, KKLEB cytotox, Peg3 prom inh)
CS(=O)(=O)c1ccc(Cl)c(NC(=O)CSc2nc3ccccc3c(=O)n2Cc2ccco2)c1	KKLEB cytotox -54.3
CCOc1cc(/C=C/C(=O)c2ccc(C)cc2)ccc1OCC(=O)N(C)C	KKLEB cytotox -53.7
O=C(NC1CCCCC1)C(c1ccccc1)n1c(=O)c(-c2cc3ccccc3[nH]2)nc2ccccc21 (centres undefined)	none (no result: TRPM1 prom inh, CF NFkB block, KKLEB cytotox, Peg3 prom inh)
C=CCNc1ncnc2sc(SC)nc12	none
CCCc1ccc(Oc2c(-c3ccc(O)c(C)c3O)n[nH]c2C)cc1	none
CCOC(=O)C1CCN(C(=O)Nc2ccc3nc(-c4ccco4)c(-c4ccco4)nc3c2)CC1	ABHD5-PLIN5 inh 31
Oc1ccc(N=Nc2cccc(Cl)c2)cc1C=Nc1ccc(N2CCOCC2)cc1	CF NFkB block 68
Cc1cc(C)n(-c2nc(Nc3ccccc3C(F)(F)F)nc(-n3nc(C)cc3C)n2)n1	Peg3 prom inh 86
CCCCCCc1cc2cc(-c3nnc(-c4ccccc4OC)o3)c(=O)oc2cc1O	none
O=C(COC(=O)c1cc(Cl)ccc1O)NC(=O)NCc1ccccc1	none
c1ccc(-c2cn(-c3ccccc3)c3ncnc(N4CCCCC4)c23)cc1	none
O=C(NC(NC(=S)Nc1cccc(Cl)c1)C(Cl)(Cl)Cl)OCc1ccccc1 (centres undefined)	Peg3 prom inh 52.6
O=[N+]([O-])c1ccc(-c2nc(Nc3ccc(O)cc3)c3ccccc3n2)cc1	Peg3 prom inh 63.8
O=C(O)CCCN1C(=O)/C(=C\c2ccco2)SC1=S	HIF-2a inh 55.3
CCOC(=O)c1sc(NC(=O)Nc2cccc(Cl)c2)cc1C	CF NFkB block 60, KKLEB cytotox -64
Cc1ccc(CN(C)C(=O)CN2C(=O)NC(c3ccccc3)(c3ccccc3)C2=O)c(C)c1	none
COc1ccc(CNC(=O)Nc2nc(C(N)Cc3ccc(Cl)cc3)cs2)cc1 (centres undefined)	Peg3 prom inh 95.6 (no result: TRPM1 prom inh)
COC(=O)CCn1c(C)cc(C(=O)COc2ccccc2C(N)=O)c1C	none
Cc1cccc(C)c1NC(=O)NS(=O)(=O)c1ccccc1	none (no result: TRPM1 prom inh)
N#C/C(=C/c1cn(-c2ccccc2)nc1-c1cccc(S(=O)(=O)N2CCOCC2)c1)C(=O)NCc1ccco1	CF NFkB block 51, KKLEB cytotox -57
CCCNC(=O)CS(=O)(=O)c1ccccc1	none
CC(=O)c1ccc(N2CCN(S(=O)(=O)c3c(C)[nH]c(C)c3C(=O)N3CCCCC3)CC2)cc1	none

Source: PubChem BioAssay (several laboratories)
